# Only a selection was taken, and hits are over-represented in it overall.
# ST2 IL33 inh = IL1RL1 inhibition; Q01638; AlphaLISA ST2-Fc/biotin-IL-33 interaction, 1 h; 78,000 tested, 2.3% active; inhibition, % for hits at 17 µM; in the data active = inhibition above about 30%
# Target sequence (Q01638 whole entry, looked up): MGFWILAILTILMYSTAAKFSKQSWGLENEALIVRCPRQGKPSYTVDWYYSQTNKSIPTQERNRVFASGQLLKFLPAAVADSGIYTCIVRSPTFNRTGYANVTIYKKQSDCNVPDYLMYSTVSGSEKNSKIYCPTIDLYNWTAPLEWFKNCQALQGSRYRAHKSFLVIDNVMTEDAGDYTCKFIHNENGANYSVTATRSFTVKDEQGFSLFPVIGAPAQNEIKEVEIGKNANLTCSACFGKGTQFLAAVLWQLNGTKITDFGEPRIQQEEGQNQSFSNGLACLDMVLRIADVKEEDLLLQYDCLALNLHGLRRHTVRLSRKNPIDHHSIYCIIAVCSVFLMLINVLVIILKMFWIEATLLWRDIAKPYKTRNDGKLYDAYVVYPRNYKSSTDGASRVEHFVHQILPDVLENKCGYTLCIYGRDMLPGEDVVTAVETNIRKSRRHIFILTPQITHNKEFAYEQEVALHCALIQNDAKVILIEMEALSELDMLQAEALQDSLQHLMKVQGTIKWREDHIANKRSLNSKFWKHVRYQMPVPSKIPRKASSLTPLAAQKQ
# * marks the source's active call; other numbers are inactive results; i = inactive; ! = not confirmed by another sample.
SMILES,ST2 IL33 inh
Cc1cccc(-c2cc(N3CCN(S(=O)(=O)c4ccccc4)CC3)ncn2)c1,i
N#C/C(=C\c1ccc(I)cc1)c1nc(-c2ccc([N+](=O)[O-])cc2)cs1,i
CCCCN(CC)CCNC(=O)c1cc2cc3ccc(Cl)cc3nc2o1,i
O=C(NC1CCCCC1)c1ccc2c(c1)N(Cc1ccc(F)cc1Cl)C(=O)CS2,i
N#Cc1c(N=CC2C(=O)c3ccccc3C2=O)sc2c1CCCC2,i
CC(C)(C)SCCNC(=O)c1ccc(Br)cc1,i
CCN1CC(Nc2nc(-c3ccncc3)nc3c2CNC3)CC1=O (configuration not stated),i
Cc1ccc(NC(=O)C(C)n2nc([N+](=O)[O-])c(Br)c2C)cc1C (configuration not stated),i
O=C1N(CCc2ccccc2)C[C@@H]2C[C@@H](c3cnc(-c4ccccc4)s3)N3CCC[C@@]123,i
O=C(Nc1ccc(Br)cc1)c1cc(-c2ccc(Cl)cc2)on1,i
Cc1ccc(-c2csc(NC(=O)CCCC(=O)O)n2)c(C)c1,i
O=C(c1ccccc1OC1CCN(Cc2cccc(C(F)(F)F)c2)CC1)N1CCCCC1,i
COc1cccc(C(=O)Nc2ccc(Nc3nc(C)cc(Nc4ccc(C)cc4)n3)cc2)c1,i
O=C(/C=C/c1ccccc1)Nc1cc2ccccc2oc1=O,i
O=C(O)c1ccc(NCc2cccs2)cc1,i
Cn1cc(CN2CCc3[nH]cnc3C2c2cccnc2)c(-c2cccc(Cl)c2)n1 (configuration not stated),i
COc1cc(OC)c(NC(=O)COc2ccc(Cl)c(C)c2)cc1Cl,i
COc1ccc(CNC(=O)c2cc(-c3ccc4c(c3)OCO4)on2)cc1,i
COc1ccc(NC2=CC(=NS(=O)(=O)c3ccc(C)cc3)c3ccccc3C2=O)cc1,92.0%*
CCCOc1ccc(C(=O)Nc2cc(-c3nc4ncccc4o3)ccc2C)cc1,i
Cc1ccc(C(=O)Nc2cccc(OCc3cc(=O)n4cc(Cl)ccc4n3)c2)cc1,i
O=C(O)c1cccc(NC(=O)C(c2ccccc2)c2ccccc2)c1,i
N#CSCCCCOc1ccccc1Cl,i
Cc1ccc(C(=O)Nc2ccc3c(c2)OCO3)cc1,30.0%*!
Oc1oc(-c2ccccc2)nc1C=Nc1ccc(Br)cn1,i
SMILES,ST2 IL33 inh
Cc1ccc(NC(=O)c2ccc(C(=O)Nc3ccc(C)cc3)cc2)cc1,i
COc1ccc(NC(=O)CCS(=O)(=O)c2ccc(Br)s2)c(OC)c1,i
Cc1cc(Cl)ccc1NC(=O)CSc1cccc2cccnc12,i
Cc1ccc(-n2c(SCc3cccc(F)c3)nc3c(c2=O)SCC3)cc1,33.0%*!
CCOc1ccc2sc(C=NCCc3ccccn3)c(O)c2c1,i
CCc1nnc(NC(=O)c2sc3nc4c(cc3c2N)CCCCC4)s1,i
COc1ccc(NC(=O)c2cc3c(=O)oc4ccccc4c3s2)cc1OC,i
O=C(CC[C@@H]1CNC(=O)[C@@H]2C[C@H](NC(=O)Nc3ccc(F)cc3F)CN12)NCc1ccc(F)cc1,71.0%*
CC(C)Oc1cccc(C(=O)Nc2ccc(-c3nc4ncccc4o3)cc2)c1,32.0%*
Nc1nonc1-c1noc(COc2ccc(Cl)cc2)n1,i
OCCn1c(-c2ccc(Cl)cc2)csc1=Nc1ccccc1,61.0%*
CCn1c2ccccc2c2cc(/C=C/[N+](=O)[O-])ccc21,38.0%*
CC(Oc1cccc(Cl)c1)C(=O)NCC1Cc2cc(-c3ccc(S(C)(=O)=O)cc3)ccc2O1 (configuration not stated),i
CC(=O)Nc1ccc(S(=O)(=O)Nc2nc3ccccc3nc2Nc2cccc(O)c2)cc1,i
Cc1cc(/C=C2/C(=O)NC(=O)N(c3ccccc3)C2=O)c(C)n1-c1ccc([N+](=O)[O-])cc1,i
CC1(C)[C@H]2CC=C(CN3CCN(c4ccc([N+](=O)[O-])cc4)CC3)[C@@H]1C2,42.0%*
O=C1NC(c2ccc(O)cc2)Nc2sc3c(c21)CCCC3 (configuration not stated),i
CCOc1ccc(N(CC(=O)Nc2cccc(SC)c2)S(C)(=O)=O)cc1,i
Cc1ccc(Cl)cc1N=C1C(=O)Nc2ccccc21,i
COc1cc(/C=C2\C(=O)N(c3ccc(Cl)c(C(=O)O)c3)N=C2C)cc(Br)c1O,75.0%*
Cc1cccc2[nH]c(-c3ccc(NC(=O)c4ccc(N)cc4)cc3)nc12,i
CC(C)(C)C1=CC(=O)c2c(ccc(C(C)(C)C)c2O)C1=O,65.0%*
Clc1ccccc1-c1nc(-c2ccccc2)no1,i
COc1cc(-c2ccc(NC(C)=O)c(OC)c2)ccc1NC(C)=O,i
COCC(=O)N1CCCN(CC(=O)Nc2ccc(N(C)C(C)=O)cc2)CC1,i
SMILES,ST2 IL33 inh
COc1ccc(Nc2ccc3c4c(ncnc24)-c2ccccc2C3=O)cc1,i
O=C(NCC1CCCN(C(=O)CSc2ccccc2)C1)c1ccc(-c2ccccc2)cc1 (configuration not stated),i
COCCNC(=S)N[C@H]1C[C@H]2C(=O)NC[C@@H](CCC(=O)N3CCOCC3)N2C1,i
O=C(N[C@H]1CO[C@H]2[C@@H]1OC[C@@H]2n1nnnc1-c1ccccc1)c1ccccc1,i
COc1c(Sc2ccc([N+](=O)[O-])cc2)c(C)nn1-c1ccccc1,30.0%*
CCn1c2ccccc2c2nnc(-n3nc(C)cc3C)nc21,i
O=[N+]([O-])c1ccc(S(=O)(=O)NCc2ccc3c(c2)OCO3)cc1,i
CSc1nc2ccc(NC(=O)CSc3nc4ccccc4[nH]3)cc2s1,i
CC(=O)OCCN1C(=O)c2cccc3cccc(c23)C1=O,i
CC(C)C(NC(=O)COc1cccnc1)c1nnc2n1CCNCC2 (configuration not stated),i
CCCCN(C)S(=O)(=O)c1cccc2cccnc12,i
CC1(C)OC(=O)C(=CNc2ccc(C(=O)O)cc2)C(=O)O1,i
COc1ccc(C[C@@H]2NC(=O)[C@@H]3C[C@@H](NC(=O)Nc4cccc(SC)c4)CCN3C2=O)cc1,33.0%*
CCCc1nc2oc3c(-c4ccccc4)c(C(=O)O)c(C)nc3c2c2c1COC(C)(C)C2,i
O=C(O)c1cccc(NS(=O)(=O)c2cccc(C(=O)Nc3ccccc3)c2)c1,i
O=C1Nc2ccccc2N(O)N1c1ccc(F)c([N+](=O)[O-])c1,i
CCOC(=O)C1CCCN(C(=O)c2cn(CC(C)C)c(=O)c3cc(OC)c(OC)cc23)C1 (configuration not stated),i

# Screening data (PubChem BioAssay)
